The values that follow come from the supplement of paper PMC10849652.

Experiment in all cases: log2 fold change, soluble protein after heating vs DMSO (PISA); higher = thermal stabilisation; K562 cells, 10 uM, 30 min; active = over 0.2 and 3.5 SD of the protein, either way, in both replicates (recomputed)
For one test, the target named is YWHAB (UniProt P31946). The method in brief:
(§1)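 Quantification of soluble protein used TMTpro 16plex LC-MS/MS, with channel sums equalised. Samples were the supernatant after 21,000xg for 90 min of pooled aliquots from K562 cells (2×10^6 cells/mL) treated with 10 μM compound for 30 min, heated for 3 min over 48°C-58°C, and extracted in PBS with 0.5% NP-40 at 4°C. Values, from duplicates, describe thermal stability against control samples on a log2 fold-change scale.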

In the next test the target is YWHAQ (UniProt P27348). The method in brief:
as §1

The target of test [1] is YWHAZ (UniProt E7ESK7). The method in brief:
as §1

Test [2] addresses YWHAZ (UniProt P63104). The method, boiled down:
as §1

Another test deals with YY1 (UniProt P25490). The method, boiled down:
as §1

The target of a further test is ZADH2 (UniProt Q8N4Q0). The method in brief: as §1
ZADH2, sequence (Q8N4Q0 whole entry, looked up): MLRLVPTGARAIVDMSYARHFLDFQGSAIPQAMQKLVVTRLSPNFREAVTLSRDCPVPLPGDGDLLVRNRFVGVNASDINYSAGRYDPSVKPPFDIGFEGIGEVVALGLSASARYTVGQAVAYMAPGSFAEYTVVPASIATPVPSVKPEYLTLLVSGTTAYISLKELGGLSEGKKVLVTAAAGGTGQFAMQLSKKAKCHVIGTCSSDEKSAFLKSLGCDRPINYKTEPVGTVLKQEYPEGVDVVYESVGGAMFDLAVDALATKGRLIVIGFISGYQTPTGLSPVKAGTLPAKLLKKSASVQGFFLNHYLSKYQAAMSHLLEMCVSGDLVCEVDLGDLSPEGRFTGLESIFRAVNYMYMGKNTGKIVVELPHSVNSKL
The target of another test is ZBTB43 (UniProt O43298). The method in brief: as §1
ZBTB43, sequence (O43298 whole entry, looked up): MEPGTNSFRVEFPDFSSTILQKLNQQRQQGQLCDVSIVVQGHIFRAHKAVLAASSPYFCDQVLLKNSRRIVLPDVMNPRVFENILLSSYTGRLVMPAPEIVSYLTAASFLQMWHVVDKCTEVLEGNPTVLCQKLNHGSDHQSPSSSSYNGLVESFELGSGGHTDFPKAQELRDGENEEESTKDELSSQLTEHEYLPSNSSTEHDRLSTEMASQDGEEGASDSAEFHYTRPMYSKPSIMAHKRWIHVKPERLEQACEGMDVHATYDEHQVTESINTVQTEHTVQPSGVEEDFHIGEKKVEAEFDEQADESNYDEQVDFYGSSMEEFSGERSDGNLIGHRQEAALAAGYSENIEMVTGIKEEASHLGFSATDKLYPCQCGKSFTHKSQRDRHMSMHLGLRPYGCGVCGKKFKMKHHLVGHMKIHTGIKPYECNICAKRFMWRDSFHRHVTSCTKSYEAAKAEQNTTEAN
The target in a further test is ZC3H18 (UniProt Q86VM9). The method, boiled down:
as §1

In a further test the target is ZC3H8 (UniProt Q8N5P1). The method, boiled down:
as §1

The next test deals with ZC3HC1 (UniProt Q86WB0). The method in brief: as §1
The next test addresses ZCCHC9 (UniProt Q8N567). The method, boiled down: as §1
In a further test the target is ZDHHC17 (UniProt Q8IUH5). The method in brief:
as §1

The next test has as its target ZDHHC20 (UniProt Q5W0Z9). The method in brief: as §1
The target in a further test is ZDHHC5 (UniProt Q9C0B5). The method in brief: as §1
The target of the next test is ZDHHC6 (UniProt Q9H6R6). The method in brief:
as §1

A further test deals with ZDHHC7 isoform 2 (UniProt Q9NXF8). The method, boiled down: as §1
ZDHHC7 isoform 2, sequence (Q9NXF8 whole entry, looked up, canonical isoform): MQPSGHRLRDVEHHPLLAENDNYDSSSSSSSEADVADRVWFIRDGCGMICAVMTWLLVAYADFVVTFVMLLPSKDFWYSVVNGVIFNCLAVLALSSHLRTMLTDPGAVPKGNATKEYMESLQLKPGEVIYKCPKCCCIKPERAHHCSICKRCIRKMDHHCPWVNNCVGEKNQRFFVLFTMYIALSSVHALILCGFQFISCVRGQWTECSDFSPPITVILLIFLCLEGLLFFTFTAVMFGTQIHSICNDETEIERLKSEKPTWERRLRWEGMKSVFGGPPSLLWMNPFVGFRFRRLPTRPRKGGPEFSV
For another test, the target named is ZBTB21 (UniProt Q9ULJ3). The method in brief:
as §1

The target of another test is ZDHHC8 isoform 3 (UniProt Q9ULC8). The method, boiled down: as §1
ZDHHC8 isoform 3, sequence (Q9ULC8 whole entry, looked up, canonical isoform): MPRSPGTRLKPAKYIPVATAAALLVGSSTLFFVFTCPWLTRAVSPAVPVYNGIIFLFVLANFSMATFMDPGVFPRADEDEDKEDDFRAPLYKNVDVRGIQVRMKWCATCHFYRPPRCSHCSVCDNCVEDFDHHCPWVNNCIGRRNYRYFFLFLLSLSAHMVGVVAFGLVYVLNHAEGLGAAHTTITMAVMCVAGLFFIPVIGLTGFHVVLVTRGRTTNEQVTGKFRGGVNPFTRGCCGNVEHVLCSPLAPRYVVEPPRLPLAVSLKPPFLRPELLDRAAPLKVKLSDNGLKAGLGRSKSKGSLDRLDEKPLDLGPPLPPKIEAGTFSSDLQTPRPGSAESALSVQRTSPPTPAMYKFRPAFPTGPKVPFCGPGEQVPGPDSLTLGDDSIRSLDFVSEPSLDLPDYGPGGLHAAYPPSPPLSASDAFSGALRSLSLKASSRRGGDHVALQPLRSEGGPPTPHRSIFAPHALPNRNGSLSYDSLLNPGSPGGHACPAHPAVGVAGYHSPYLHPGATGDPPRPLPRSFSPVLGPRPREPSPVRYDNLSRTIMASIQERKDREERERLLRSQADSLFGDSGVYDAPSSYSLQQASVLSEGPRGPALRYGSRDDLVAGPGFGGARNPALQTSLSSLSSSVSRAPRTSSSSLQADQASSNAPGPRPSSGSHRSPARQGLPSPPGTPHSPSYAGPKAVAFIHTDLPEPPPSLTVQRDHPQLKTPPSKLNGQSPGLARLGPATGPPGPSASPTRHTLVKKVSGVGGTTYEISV

The structures appear in SMILES notation. Of roughly 7,900 targets only a part is listed; those with a hit were picked by preference. About 0.6% of all pairs of compound and target were hits. Values without a mark were called inactive.

ZDHHC17, sequence (Q8IUH5 whole entry, looked up): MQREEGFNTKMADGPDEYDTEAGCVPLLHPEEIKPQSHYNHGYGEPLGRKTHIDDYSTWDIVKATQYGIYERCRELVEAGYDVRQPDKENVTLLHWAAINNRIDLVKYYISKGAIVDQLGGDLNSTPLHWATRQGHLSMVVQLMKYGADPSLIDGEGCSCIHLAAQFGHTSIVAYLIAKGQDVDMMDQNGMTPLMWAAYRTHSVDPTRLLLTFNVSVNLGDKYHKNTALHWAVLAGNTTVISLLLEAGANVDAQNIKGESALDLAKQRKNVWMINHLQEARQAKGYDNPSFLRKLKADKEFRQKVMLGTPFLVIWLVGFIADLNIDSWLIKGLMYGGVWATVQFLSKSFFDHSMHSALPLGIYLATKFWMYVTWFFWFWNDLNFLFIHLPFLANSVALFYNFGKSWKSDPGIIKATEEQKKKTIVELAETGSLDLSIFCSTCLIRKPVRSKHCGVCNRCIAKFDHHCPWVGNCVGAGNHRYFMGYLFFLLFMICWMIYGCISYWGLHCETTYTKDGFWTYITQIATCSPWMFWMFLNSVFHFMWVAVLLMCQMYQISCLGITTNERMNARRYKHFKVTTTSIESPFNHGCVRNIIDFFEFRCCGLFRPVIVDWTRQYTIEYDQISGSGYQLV
ZCCHC9, sequence (Q8N567 whole entry, looked up): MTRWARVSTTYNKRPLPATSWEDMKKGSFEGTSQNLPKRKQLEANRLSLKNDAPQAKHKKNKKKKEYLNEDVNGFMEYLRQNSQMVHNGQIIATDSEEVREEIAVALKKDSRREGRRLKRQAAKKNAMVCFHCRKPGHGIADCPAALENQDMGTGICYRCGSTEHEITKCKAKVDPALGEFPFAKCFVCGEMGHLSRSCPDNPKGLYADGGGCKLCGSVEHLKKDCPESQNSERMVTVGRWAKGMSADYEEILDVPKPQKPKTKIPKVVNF
YY1, sequence (P25490 whole entry, looked up): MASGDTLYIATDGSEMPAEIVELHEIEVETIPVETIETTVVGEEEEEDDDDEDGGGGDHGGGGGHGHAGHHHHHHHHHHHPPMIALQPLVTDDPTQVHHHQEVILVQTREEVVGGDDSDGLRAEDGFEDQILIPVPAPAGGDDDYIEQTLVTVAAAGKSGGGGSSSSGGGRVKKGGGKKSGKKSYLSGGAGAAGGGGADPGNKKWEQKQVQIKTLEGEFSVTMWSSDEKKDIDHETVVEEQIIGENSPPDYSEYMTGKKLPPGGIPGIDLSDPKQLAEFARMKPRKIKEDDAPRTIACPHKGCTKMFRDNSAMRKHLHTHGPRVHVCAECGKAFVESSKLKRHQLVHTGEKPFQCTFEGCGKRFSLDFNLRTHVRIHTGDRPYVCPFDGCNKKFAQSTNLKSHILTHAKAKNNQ
ZDHHC6, sequence (Q9H6R6 whole entry, looked up): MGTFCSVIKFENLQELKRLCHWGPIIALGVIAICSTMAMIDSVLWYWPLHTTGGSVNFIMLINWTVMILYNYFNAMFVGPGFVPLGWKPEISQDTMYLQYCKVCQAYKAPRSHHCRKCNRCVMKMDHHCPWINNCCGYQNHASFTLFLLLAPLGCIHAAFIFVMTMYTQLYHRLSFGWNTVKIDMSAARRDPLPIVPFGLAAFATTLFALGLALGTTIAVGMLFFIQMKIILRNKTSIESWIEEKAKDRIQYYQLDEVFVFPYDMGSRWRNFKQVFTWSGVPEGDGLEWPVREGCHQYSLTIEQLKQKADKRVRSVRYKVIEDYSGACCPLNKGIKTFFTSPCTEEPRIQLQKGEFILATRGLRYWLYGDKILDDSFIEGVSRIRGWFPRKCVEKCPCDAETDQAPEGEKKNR
ZDHHC20, sequence (Q5W0Z9 whole entry, looked up): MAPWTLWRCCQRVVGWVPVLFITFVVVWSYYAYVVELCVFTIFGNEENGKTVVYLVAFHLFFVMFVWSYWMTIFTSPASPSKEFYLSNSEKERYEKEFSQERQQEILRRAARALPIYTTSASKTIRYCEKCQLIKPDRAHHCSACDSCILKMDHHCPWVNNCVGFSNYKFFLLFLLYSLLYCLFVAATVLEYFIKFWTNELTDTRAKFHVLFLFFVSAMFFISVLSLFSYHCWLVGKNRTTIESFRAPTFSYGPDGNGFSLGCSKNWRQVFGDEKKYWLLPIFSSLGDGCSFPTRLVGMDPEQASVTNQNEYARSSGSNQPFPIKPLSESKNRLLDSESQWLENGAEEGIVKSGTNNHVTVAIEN
YWHAQ, sequence (P27348 whole entry, looked up): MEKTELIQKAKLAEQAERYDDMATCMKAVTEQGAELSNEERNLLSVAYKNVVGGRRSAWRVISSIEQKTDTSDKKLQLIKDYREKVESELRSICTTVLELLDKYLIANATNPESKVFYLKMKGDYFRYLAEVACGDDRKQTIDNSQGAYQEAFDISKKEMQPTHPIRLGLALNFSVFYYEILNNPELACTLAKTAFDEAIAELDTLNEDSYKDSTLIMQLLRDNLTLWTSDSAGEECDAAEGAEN
YWHAZ (UniProt P63104), sequence (P63104 whole entry, looked up): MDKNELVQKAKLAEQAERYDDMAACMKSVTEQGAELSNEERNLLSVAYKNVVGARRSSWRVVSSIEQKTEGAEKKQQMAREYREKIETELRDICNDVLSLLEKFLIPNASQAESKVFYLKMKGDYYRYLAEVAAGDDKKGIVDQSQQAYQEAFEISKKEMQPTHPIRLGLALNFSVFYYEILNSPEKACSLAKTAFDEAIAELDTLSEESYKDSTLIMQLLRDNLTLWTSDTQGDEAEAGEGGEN
YWHAB, sequence (P31946 whole entry, looked up): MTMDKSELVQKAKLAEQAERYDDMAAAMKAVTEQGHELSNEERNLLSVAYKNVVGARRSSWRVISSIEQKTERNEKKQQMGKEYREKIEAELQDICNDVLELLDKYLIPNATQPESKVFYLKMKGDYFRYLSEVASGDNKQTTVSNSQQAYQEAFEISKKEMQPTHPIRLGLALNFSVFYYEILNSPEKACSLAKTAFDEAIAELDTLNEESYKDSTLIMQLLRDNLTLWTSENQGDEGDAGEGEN

For the compound `COC(=O)N[C@@H](C)CNc1nccc(-c2cn(C(C)C)nc2-c2cc(Cl)cc(NS(C)(=O)=O)c2F)n1` [encorafenib], the log2 fold change with YWHAB is -0.003; with YWHAQ, -0.016; with YWHAZ [1], -0.156; with YWHAZ [2], -0.031; with YY1, 0.066; with ZADH2, 0.045. Moreover, the log2 fold change in the test with ZBTB43 was 0.065; in the test with ZC3H18, -0.03; with ZC3H8, -0.01; in the test with ZC3HC1 it was 0.05; in the test with ZCCHC9, 0.002; with ZDHHC17, -0.015. Further, the log2 fold change is -0.058 in the test with ZDHHC20, -0.028 with ZDHHC5, 0.006 with ZDHHC6 and -0.043 with ZDHHC7 isoform 2.

In the case of `Cc1nc(Nc2ncc(C(=O)Nc3c(C)cccc3Cl)s2)cc(N2CCN(CCO)CC2)n1` [dasatinib], the log2 fold change was 0.006 with YWHAB; -0.149 with YWHAQ; -0.094 with YWHAZ [1]; -0.044 with YWHAZ [2]; -0.001 with YY1; 0.035 in the test with ZADH2. Moreover, the log2 fold change with ZBTB21 is -0.005; with ZBTB43, -0.034; with ZC3H18 it was 0.038; with ZC3H8, 0.123; with ZC3HC1 it was -0.214; in the test with ZDHHC17 it was -0.002. For the same compound, the log2 fold change in the test with ZDHHC20 was -0.163; with ZDHHC5, 0.019; with ZDHHC7 isoform 2, -0.063; in the test with ZDHHC8 isoform 3, -0.112.

Take `CNc1nc(-c2ccc3c(N)n[nH]c3c2)cc(N2C[C@@H](C(=O)NC3CCCCC3)CC[C@H]2C)n1`: the log2 fold change in the test with YWHAB was -0.015; with YWHAQ it was 0.179; with YWHAZ [1] it was -0.097; in the test with YWHAZ [2] it was 0.031; with YY1, -0.08; with ZADH2, -0.011. Besides, the log2 fold change with ZBTB21 was -0.111; with ZBTB43 it was -0.014; with ZC3H18, -0.136; with ZC3H8 it was 0.012; with ZC3HC1, 0.104; in the test with ZDHHC17, 0.017. Also, the log2 fold change with ZDHHC20 is 0.121; with ZDHHC5, 0.011; in the test with ZDHHC7 isoform 2, -0.03; with ZDHHC8 isoform 3, 0.

Consider `C[C@@H](Oc1cc(-c2cnn(C3CCNCC3)c2)cnc1N)c1c(Cl)ccc(F)c1Cl` [crizotinib], for which the log2 fold change with YWHAB was 0.017; with YWHAQ, 0.026; with YWHAZ [1] it was 0.081; with YWHAZ [2], 0.008; with YY1, -0.021; with ZADH2, 0.127. Moreover, the log2 fold change with ZBTB21 was -0.1; with ZBTB43 it was -0.077; in the test with ZC3H18, -0.042; with ZC3H8, 0.089; with ZC3HC1, -0.109; with ZCCHC9, 0.032. In addition, the log2 fold change with ZDHHC17 was -0.064; with ZDHHC20, 0.017; with ZDHHC5 it was 0.075; in the test with ZDHHC7 isoform 2, -0.131; with ZDHHC8 isoform 3, -0.187.

As to `CCCS(=O)(=O)Nc1ccc(F)c(C(=O)c2c[nH]c3ncc(Cl)cc23)c1F`, the log2 fold change in the test with YWHAB was 0.031; with YWHAQ, 0.233; in the test with YWHAZ [1], -0.05; with YWHAZ [2], 0.228 (active); in the test with YY1, 0.037; with ZADH2 it was -0.012. The log2 fold change in the test with ZBTB21 is 0.091; with ZC3H18, -0.019; with ZC3H8 it was -0.138; with ZC3HC1 it was 0.189; in the test with ZCCHC9, -0.177; in the test with ZDHHC17, -0.016. In addition, the log2 fold change was 0.138 with ZDHHC20, -0.009 with ZDHHC5, -0.048 with ZDHHC6 and 0.014 with ZDHHC7 isoform 2.

Take `c1cn2cc(-c3ccc4cn[nH]c4c3)nc(Nc3ccc(N4CCOCC4)cc3)c2n1` [entospletinib]: the log2 fold change in the test with YWHAB is 0.009; with YWHAQ, -0.017; with YWHAZ [1], 0.161; with YWHAZ [2] it was 0.006; in the test with YY1, 0.022; with ZADH2, 0.053. The log2 fold change is 0.137 with ZBTB43; 0.097 with ZC3H18; -0.034 in the test with ZC3H8; 0.005 with ZC3HC1; 0.168 in the test with ZCCHC9; 0.059 in the test with ZDHHC17. The log2 fold change with ZDHHC20 was -0.02; with ZDHHC5, 0.071; with ZDHHC6, -0.058; with ZDHHC7 isoform 2 it was 0.027.

Take `O=C(Nc1nc2ccccc2n1CCN1CCOCC1)c1cccc([N+](=O)[O-])c1` [IRAK-1-4 Inhibitor I]: the log2 fold change in the test with YWHAB is 0.127; in the test with YWHAQ, 0.084; in the test with YWHAZ [1], 0.005; in the test with YWHAZ [2], 0.105; with YY1 it was -0.026; with ZADH2, 0.036. Further, the log2 fold change is 0.006 with ZBTB21; -0.043 with ZBTB43; -0.036 with ZC3H18; -0.098 in the test with ZC3H8; -0.017 with ZC3HC1; -0.085 in the test with ZCCHC9. For the same compound, the log2 fold change in the test with ZDHHC17 is -0.008; in the test with ZDHHC20, -0.044; with ZDHHC5, -0.043; with ZDHHC7 isoform 2, 0; with ZDHHC8 isoform 3 it was -0.049.

Take `CC(C)N(C[C@H]1O[C@@H](n2cnc3c(N)ncnc32)[C@H](O)[C@@H]1O)[C@H]1C[C@@H](CCc2nc3cc(C(C)(C)C)ccc3[nH]2)C1` [pinometostat]: the log2 fold change with YWHAB is -0.031; with YWHAQ, -0.067; with YWHAZ [1] it was -0.035; with YWHAZ [2], -0.026; in the test with YY1 it was 0.02; with ZADH2, 0. The log2 fold change is 0.209 with ZBTB21; -0.05 with ZBTB43; 0.053 with ZC3H18; 0.017 in the test with ZC3H8; -0.005 with ZC3HC1; 0.187 with ZCCHC9. For the same compound, the log2 fold change with ZDHHC17 was 0.053; with ZDHHC20, 0.025; in the test with ZDHHC5, -0.02; with ZDHHC7 isoform 2 it was -0.024; in the test with ZDHHC8 isoform 3, 0.026.
